Experimental data reported in PubChem BioAssay (NCI).
About 83,000 compounds went through this panel and 20% of them were active in at least one assay; those are over-represented in the sample as a whole.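 Note: values are percent growth. 100 is the growth of untreated cells, values between 100 and 0 indicate rising inhibition; between -100 and 0 indicates cell death.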 Values without a mark were called inactive. Activity calls are given as the source filed them. Rule for the calls: active = growth percent below 10; inactive = the rest.

Tests used:
Experiment in all cases: NCI-60 one-dose screen, 48 h (100 = growth as untreated, 0 = no growth, -100 = all killed)
Details in all cases: 10 µM unless noted
NCI-H23 lung = test system: NCI-H23 lung
NCI-H322M lung = test system: NCI-H322M lung
HOP-62 NSCLC = test system: HOP-62 NSCLC
NCI-H460 lung = test system: NCI-H460 lung
HOP-92 NSCLC = test system: HOP-92 NSCLC
NCI-H522 lung = test system: NCI-H522 lung
786-0 renal = test system: 786-0 renal
COLO 205 colon = test system: COLO 205 colon
DU-145 prostate = test system: DU-145 prostate
K-562 leukemia = test system: K-562 leukemia
MALME-3M melanoma = test system: MALME-3M melanoma
MDA-MB-231 breast = test system: MDA-MB-231 breast
RXF 393 renal = test system: RXF 393 renal
SF-268 CNS = test system: SF-268 CNS
SF-295 CNS = test system: SF-295 CNS
SF-539 CNS = test system: SF-539 CNS
UACC-257 melanoma = test system: UACC-257 melanoma
M14 melanoma = test system: M14 melanoma
HCT-15 colon = test system: HCT-15 colon
A549/ATCC NSCLC = test system: A549/ATCC NSCLC

SMILES | growth (NCI-H23 lung) | growth (NCI-H322M lung) | growth (HOP-62 NSCLC) | growth (NCI-H460 lung) | growth (HOP-92 NSCLC) | growth (NCI-H522 lung) | growth (786-0 renal) | growth (COLO 205 colon) | growth (DU-145 prostate) | growth (K-562 leukemia) | growth (MALME-3M melanoma) | growth (MDA-MB-231 breast) | growth (RXF 393 renal) | growth (SF-268 CNS) | growth (SF-295 CNS) | growth (SF-539 CNS) | growth (UACC-257 melanoma) | growth (M14 melanoma) | growth (HCT-15 colon) | growth (A549/ATCC NSCLC)
O=C(CCc1nnc2sc(Cc3ccccc3Cl)nn12)c1nc2ncccc2[nH]1 | 89.9% | 93.5% | 92.3% | 97.8% | 78.4% | 81.5% | 105% | 109% | 101% | 102% | 94.4% | 73% | 104% | 85.5% | 99.6% | 94.2% | 107% | 96.5% | 98.9% | 
COc1cc2nc(NC3CCCC3)nc(NC3CCN(C(C)C)CC3)c2cc1OC | 88.7% | 100% | 89.3% | 71.8% | 47.8% | 62.6% | 80.7% |  | 74.8% | -4.9% (active) | 76.4% | 24.8% | 18% | 88.7% | 96.5% | 59.6% | 79.9% | -80.4% (active) | 79.2% | 75.7%
Cc1ccc2nc(NC(=O)CSC(=S)N3CCN(c4ccccc4)CC3)sc2c1 | 83.7% | 92.9% | 105% | 112% | 82.6% | -81.8% (active) | 103% | 116% | 112% | 95.7% | 105% | 101% | 108% | 101% | 104% | 104% | 108% | 97.8% | 97% | 
COc1cccc2c(=O)c3c(sc12)c(NCCCNCCO)nc1ccccc13 | 63.1% | 53.4% | 44.4% | -75.1% (active) | 10.2% | 60.9% | 56.3% |  | 41.4% | -46.9% (active) | 81.2% | 23.9% | 44.5% | 48.2% | 73% | 64.9% | 84.5% | 41.9% | 25.6% | 34.5%
COc1ccc(/C=C/C(=O)c2ccc(Nc3nc(NCCO)nc(Nc4ccc(Cl)cc4)n3)cc2)cc1 | 89.6% | 93.6% | 87.8% | 61.7% | 86.7% | 71.6% | 63.9% |  | 71.4% | 62.3% | 97.2% | 70% | 66.3% | 65.7% | 93.6% | 74.9% | 100% | 67.9% | 38.2% | 50.2%
O=C(O)CCC(=O)c1ccc(C2CCCCCC2)cc1 | 97.9% | 97.5% | 98.8% | 107% | 99.7% | 87.5% | 95.8% | 104% | 108% | 90.2% | 91.5% | 109% | 115% | 97.5% | 97.4% | 97.1% | 94.6% | 102% | 105% | 
COc1ccc(-c2nsc3c2NC(=O)CC3c2cccc(OC)c2)cc1 (stereo not drawn) | 43.3% | 57% | 39.1% | 17.6% | 49.9% | 25.5% | 49.6% | -11.7% (active) | 13.7% | 18.9% | 41.5% | 73.3% | 16.8% | 62.3% | 15.5% | 13% | 74.7% | 28.6% | 26.4% | 
